Test results: article PMC7862700, “An all-to-all approach to the identification of sequence-specific readers for epigenetic DNA modifications on cytosine”

Each sequence was assayed against T1, ERG (Homo sapiens, UniProt P11308 1-479) (assay: DAPPL (digital affinity profiling via proximity ligation, sequencing); 10 mM Tris-HCl pH 7.5, 50 mM NaCl, 1 mM DTT, 4% glycerol, room temperature, 30 min; GST-TFs on glutathione beads, 16-mer random dsDNA library, 0.1% formaldehyde crosslink after washing; high values mean tight binding). Details: protein: recombinant; tags: N-terminal GST; dsDNA, one strand shown.
T1 sequence: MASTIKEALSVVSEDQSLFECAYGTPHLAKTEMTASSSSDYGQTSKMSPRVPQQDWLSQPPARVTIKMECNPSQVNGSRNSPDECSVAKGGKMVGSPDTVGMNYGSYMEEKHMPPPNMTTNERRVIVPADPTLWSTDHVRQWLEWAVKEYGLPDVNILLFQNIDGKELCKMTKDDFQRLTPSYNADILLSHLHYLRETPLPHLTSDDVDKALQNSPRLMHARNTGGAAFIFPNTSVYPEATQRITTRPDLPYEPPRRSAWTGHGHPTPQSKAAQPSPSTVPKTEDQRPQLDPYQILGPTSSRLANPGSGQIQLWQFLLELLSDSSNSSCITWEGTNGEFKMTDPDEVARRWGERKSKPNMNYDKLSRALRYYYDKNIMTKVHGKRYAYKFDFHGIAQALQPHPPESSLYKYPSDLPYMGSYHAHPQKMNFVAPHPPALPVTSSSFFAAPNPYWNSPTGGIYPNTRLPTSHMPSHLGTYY
Method in brief: (§1)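 Binding signal is defined as a hexamer's read frequency for one factor over its frequency for the tag-only sample. To obtain reads, GST-fused human transcription factors were expressed in yeast, captured on glutathione beads, barcoded with DNA and pooled with that sample. Pools met 200 nmole of a 16-mer random double-stranded DNA library in Tris/NaCl/DTT/glycerol buffer for 30 min at room temperature before washing, 0.1% formaldehyde crosslinking, proximity ligation (BsaI/T4 ligase, 1 h, 37 °C), PCR and Illumina NextSeq500 sequencing.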

Row | Sequence | binding signal
1 | GGATAC | 1.09 fold enrichment (6-mer frequency, TF over GST control)
2 | GGACTT | 1.17 fold enrichment (6-mer frequency, TF over GST control)
3 | AGTCCT | 1.07 fold enrichment (6-mer frequency, TF over GST control)

What follows are sequences tested against ELF1 (Homo sapiens, UniProt P32519 1-619) in the same assay as above. Details: protein: recombinant; tags: N-terminal GST; dsDNA, one strand shown.
Method in brief: as §1

Chain of ELF1 (P32519 whole entry): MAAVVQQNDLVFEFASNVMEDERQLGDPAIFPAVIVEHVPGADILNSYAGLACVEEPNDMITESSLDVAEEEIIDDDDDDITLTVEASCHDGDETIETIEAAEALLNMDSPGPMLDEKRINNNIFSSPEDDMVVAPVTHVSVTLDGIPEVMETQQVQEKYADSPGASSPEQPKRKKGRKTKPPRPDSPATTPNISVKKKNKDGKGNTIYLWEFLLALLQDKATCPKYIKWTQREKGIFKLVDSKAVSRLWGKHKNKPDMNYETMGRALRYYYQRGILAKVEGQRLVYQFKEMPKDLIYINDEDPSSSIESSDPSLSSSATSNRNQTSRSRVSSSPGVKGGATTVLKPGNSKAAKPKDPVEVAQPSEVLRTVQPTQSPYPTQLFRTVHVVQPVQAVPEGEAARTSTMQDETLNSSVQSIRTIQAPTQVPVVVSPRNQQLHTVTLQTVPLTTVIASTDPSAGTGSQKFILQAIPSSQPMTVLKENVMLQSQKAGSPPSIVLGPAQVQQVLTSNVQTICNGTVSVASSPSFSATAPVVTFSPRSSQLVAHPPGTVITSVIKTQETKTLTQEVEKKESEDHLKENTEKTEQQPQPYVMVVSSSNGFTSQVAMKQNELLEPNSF

Row | Sequence | binding signal
4 | AACTGT | 1.02 fold enrichment (6-mer frequency, TF over GST control)
5 | TGGTCG | 1.02 fold enrichment (6-mer frequency, TF over GST control)
6 | GACCGG | 1 fold enrichment (6-mer frequency, TF over GST control)
7 | CATAGC | 1.02 fold enrichment (6-mer frequency, TF over GST control)
8 | GAAACC | 1.04 fold enrichment (6-mer frequency, TF over GST control)
9 | CGACGG | 1.01 fold enrichment (6-mer frequency, TF over GST control)
10 | AACGCA | 1.06 fold enrichment (6-mer frequency, TF over GST control)
11 | CATAGT | 1.01 fold enrichment (6-mer frequency, TF over GST control)
12 | GTGCCT | 1.02 fold enrichment (6-mer frequency, TF over GST control)
13 | CCACCG | 1.01 fold enrichment (6-mer frequency, TF over GST control)
14 | ATAGGC | 1.03 fold enrichment (6-mer frequency, TF over GST control)
15 | GTACCA | 1.01 fold enrichment (6-mer frequency, TF over GST control)
16 | GGCTAT | 1.02 fold enrichment (6-mer frequency, TF over GST control)
17 | GGACTT | 1.16 fold enrichment (6-mer frequency, TF over GST control)

What follows are sequences tested against T2, EHF (Homo sapiens, UniProt Q9NZC4 1-300) in the same assay as above. Details: protein: recombinant; tags: N-terminal GST; dsDNA, one strand shown.
T2 sequence: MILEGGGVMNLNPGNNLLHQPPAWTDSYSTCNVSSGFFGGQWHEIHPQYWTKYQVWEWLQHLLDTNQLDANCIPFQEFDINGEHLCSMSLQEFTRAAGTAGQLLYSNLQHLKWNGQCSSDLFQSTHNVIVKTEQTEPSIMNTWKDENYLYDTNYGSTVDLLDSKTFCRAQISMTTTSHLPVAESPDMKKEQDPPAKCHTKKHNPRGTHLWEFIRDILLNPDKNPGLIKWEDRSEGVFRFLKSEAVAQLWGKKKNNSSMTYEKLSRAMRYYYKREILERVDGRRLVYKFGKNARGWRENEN
Method in brief: as §1

Row | Sequence | binding signal
18 | TATGAG | 1.04 fold enrichment (6-mer frequency, TF over GST control)
19 | GACCGG | 1.06 fold enrichment (6-mer frequency, TF over GST control)
20 | CATAGC | 1.01 fold enrichment (6-mer frequency, TF over GST control)
21 | GAAACC | 1.04 fold enrichment (6-mer frequency, TF over GST control)
22 | TGAAGC | 1.04 fold enrichment (6-mer frequency, TF over GST control)
23 | AGTTAC | 1.02 fold enrichment (6-mer frequency, TF over GST control)
24 | AACGCA | 1.04 fold enrichment (6-mer frequency, TF over GST control)
25 | CCACCG | 1.07 fold enrichment (6-mer frequency, TF over GST control)
26 | ATAGGC | 1.04 fold enrichment (6-mer frequency, TF over GST control)
27 | ATAGGG | 1.01 fold enrichment (6-mer frequency, TF over GST control)
28 | GCCGGA | 1.08 fold enrichment (6-mer frequency, TF over GST control)
29 | GGCTAT | 1.12 fold enrichment (6-mer frequency, TF over GST control)
30 | GGATAC | 1.01 fold enrichment (6-mer frequency, TF over GST control)
31 | GGACTT | 1.11 fold enrichment (6-mer frequency, TF over GST control)
32 | AGTCCT | 1.03 fold enrichment (6-mer frequency, TF over GST control)
33 | CAGTTC | 1.02 fold enrichment (6-mer frequency, TF over GST control)

The sequences below were run against SPI1 (Homo sapiens, UniProt P17947 1-270) in the same assay as above. Details: protein: recombinant; tags: N-terminal GST; dsDNA, one strand shown.
Method in brief: as §1

Row | Sequence | binding signal
34 | GTTGGT | 1.02 fold enrichment (6-mer frequency, TF over GST control)
35 | AACGCA | 1.06 fold enrichment (6-mer frequency, TF over GST control)
36 | AGCGTC | 1.06 fold enrichment (6-mer frequency, TF over GST control)
37 | GTGCCT | 1.15 fold enrichment (6-mer frequency, TF over GST control)
38 | CCACCG | 1.04 fold enrichment (6-mer frequency, TF over GST control)
39 | GTACCA | 1.11 fold enrichment (6-mer frequency, TF over GST control)
40 | GTGCCC | 1.07 fold enrichment (6-mer frequency, TF over GST control)
41 | AGTACC | 1.03 fold enrichment (6-mer frequency, TF over GST control)
42 | ATAGGG | 1.19 fold enrichment (6-mer frequency, TF over GST control)
43 | GGCTAT | 1.03 fold enrichment (6-mer frequency, TF over GST control)
44 | AAACAG | 1.13 fold enrichment (6-mer frequency, TF over GST control)
45 | GGACTT | 1.2 fold enrichment (6-mer frequency, TF over GST control)
46 | AGTCCT | 1.2 fold enrichment (6-mer frequency, TF over GST control)
47 | CAGTTC | 1.08 fold enrichment (6-mer frequency, TF over GST control)
